# Reference: PubChem BioAssay AID686979 (National Center for Advancing Translational Sciences (NCATS), 2013)
# Screen size: about 420,000 compounds; about 50,000 (12%) were called active. Where a call stands in place of a potency, no number is given. Another 26% or so got no clear call; they are omitted. The call rests on the fitted dose curve; in most records, active means well fitted inhibition curve with a large enough effect; inconclusive means small, poorly fitted or top-dose-only effect; inactive means flat fitted curve, though single readings scatter. Many of the other results were omitted from the sample, so actives are more common in it than they were.
# Test: qHTS for Inhibitors of human tyrosyl-DNA phosphodiesterase 1 (TDP1): qHTS in cells in presence of CPT; further: nearly all actives have a fitted effect of over 55% in size
# Settings: chicken DT40 Tdp1-/-;hTDP1 cells + 20 nM CPT, ATP luminescence, 48 h; series mostly up to 46.2 µM
# How it was run: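 Chicken DT40 Tdp1-/- cells complemented with human TDP1, 400 cells/well, exposed to compounds plus 20 nM camptothecin for at least 48 h at 37 C; viability read as ATP content by CellTiter-Glo luminescence.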
# Potency means the concentration at half of the fitted maximal effect.
row,SMILES,Potency
1,COc1cccc(CCNC(=O)COc2cccc3c2OC(C)(C)C3)c1,inactive
2,O=C(CN1CCN(Cc2ccc(Cl)cc2)C1=O)NCc1ccc(F)cc1,inactive
3,O=C(Nc1ccc2ccccc2c1)/C(=C\c1ccc2c(c1)OCO2)NC(=O)c1ccco1,inactive
4,CN(NC(=O)c1ccccc1F)c1nc(C(F)(F)F)nc2ccccc12,0.206 µM (active)
5,Cc1nc(C(F)(F)F)ccc1C(=O)N1CCC1(C)C(=O)NS(=O)(=O)c1ccccc1Cl (centres undefined),inactive
6,Cc1ccc(-n2ncc3c(N4CCN(c5ccc(F)cc5)CC4)ncnc32)c(C)c1,11.6 µM (active)
7,CCN1C(=O)N[C@@H](c2ccccc2)C(C(=O)OC)=C1C,inactive
8,CC(=O)NN=C(C)c1ccc(NC(=O)C2CC2)cc1,inactive
9,Cc1ccc(OCC(=O)NCCCNC(=O)c2ccco2)cc1C,inactive
10,CC(=O)O[C@]1(C(C)=O)CC[C@H]2[C@@H]3C=C(C)C4=CC(=O)CC[C@]4(C)[C@H]3CC[C@@]21C,inactive
11,O=C(Cc1ccc(Br)cc1)NCCc1ccccc1,inactive
12,Cc1[nH]n(-c2ccccc2)c(=O)c1N=Nc1ccccc1C(=O)N1CCCCC1,inactive
13,O=C(Cc1c[nH]c2ccccc12)N/N=C/c1cccc(F)c1,inactive
14,Cc1c(Cl)cccc1NC(=O)NCc1ccc(C)n1C,inactive
15,CCc1cnc2c(c1SCC(=O)N1CCC(C)CC1)c(=O)n(C)c(=O)n2C,20.6 µM (active)
16,CCCNC(=O)c1c(N)n(-c2ccc(S(N)(=O)=O)cc2)c2nc3ccccc3nc12,inactive
17,C=CCCC(=O)Nc1nc(C)c(-c2csc(Nc3ccc(Cl)cc3)n2)s1,11.6 µM (active)
18,CC1CCN(C(=O)/C(=C\c2ccccc2F)NC(=O)c2ccccc2)CC1,inactive
19,COc1ccc(CN2CC(C(=O)NCCc3ccc(Cl)cc3)CC2=O)cc1 (centres undefined),inactive
20,COC(=O)Cc1c(-c2[nH]c3ccccc3c2CC(=O)OC)[nH]c2ccccc12,20.6 µM (active)
21,COC(C[C@@H]1O[C@@H]1C(=O)[C@@H](C)OCc1ccccc1)OC,inactive
22,Cc1ccc(-c2cc(=O)c3ccc(Cl)cc3[nH]2)cc1,inactive
23,O=C(COC(=O)Cc1ccccc1F)NCCc1ccccc1,inactive
24,Cc1ccc(NC(=O)CN(C)C(=O)c2ccc(Br)o2)cc1,inactive
25,Cn1c(Nc2ccccc2)cc(=O)n(C)c1=O,inactive
26,CCc1nn(-c2cc(Oc3cccc4ccccc34)nc(-c3ccccc3)n2)c(N)c1C#N,10.3 µM (active)

row,SMILES,Potency
1,COc1cc(OC)cc(C(=O)Nc2cc3nn(-c4ccccc4)nc3cc2Cl)c1,11.6 µM (active)
2,CCOC(=O)N1CCN(C(=O)c2ccc(S(=O)(=O)Nc3cccc(C(F)(F)F)c3)cc2)CC1,16.4 µM (active)
3,CCOC(=O)c1ccc(S(=O)(=O)N(CCO)Cc2cc3cc(OC)c(OC)cc3[nH]c2=O)cc1,inactive
4,CC1(C)CC(=O)C(C=NCCN2CCN(C(=S)Nc3cccc(Cl)c3)CC2)=C(O)C1,inactive
5,COc1ccccc1N1CCN(Cc2ccc(OC)c3ccccc23)CC1,16.4 µM (active)
6,CC(OC(=O)c1ccc(-n2cnnn2)cc1)C(=O)NCc1ccccc1 (centres undefined),inactive
7,Cc1ccc(C23CC4CC(CC(C(=O)NCC(=O)O)(C4)C2)C3)cc1,inactive
8,CC1(C)C=Cc2c(ccc3c2OC[C@@H](c2ccc(O)cc2O)C3)O1,25.9 µM (active)
9,CCCOc1ccc(F)cc1-c1cc(C(=O)Nc2ccc(F)c(Cl)c2)[nH]n1,14.6 µM (active)
10,O=c1c2c(-c3ccccc3)ccnc2[nH]n1-c1ccccc1,inactive
11,CN(C)c1nnnn1-c1ccc(Cl)cc1,inactive
12,CCCCn1c(N)c(N(CCC(C)C)C(=O)COC(=O)c2cccnc2OCC)c(=O)[nH]c1=O,inactive
13,C/C(=N\NC(=O)OC(C)(C)C)c1ccc[nH]1,inactive
14,Cc1oc2ccc(O)c(CN3CCCCC3)c2c1C(=O)Nc1cccc(C(F)(F)F)c1,11.6 µM (active)
15,C[C@]12c3[nH]c4ccc(Cl)cc4c3CCN1C(=O)[C@@H](CC(=O)NCCCn1ccnc1)C[C@@H]2C(=O)N1CCOCC1,inactive
16,O=c1c2ccccc2nc2n1C(CSc1ccc(Cl)cc1)CN2 (centres undefined),inactive
17,O=C(CNC(=O)c1ccccc1F)c1ccc(Br)cc1,inactive
18,Cc1ccccc1Cn1c(=O)[nH]c2ccccc21,inactive
19,O=C(Nc1c2c(nc3ccccc13)CCCC2)c1ccccc1Br,inactive
20,COc1cccc(CNC(=O)CN(C)S(=O)(=O)c2ccc3c(c2)c(=O)n(C)c(=O)n3C)c1,inactive
21,CS(=O)(=O)c1ccc(C(=O)OCC(=O)NNC(=O)COc2ccc(Cl)cc2)cc1,inactive
22,CC1CC(NC(=O)/C(C#N)=C/c2ccc[nH]2)CC(C)(C)C1 (centres undefined),0.0184 µM (active)
23,Nc1ccc2nn(-c3ccc(Cl)cc3)nc2c1,6.51 µM (active)
24,O=C(NC1CC1)C1=C[C@H](c2coc3ccccc3c2=O)C[C@H](OCCCCO)O1,inactive
25,COC(=O)c1ccc(CN2C(=O)C(Cc3ccccc3)ON=C2c2ncccc2C)o1 (centres undefined),inactive
26,NC(=O)COC(=O)c1ccc2c(c1)C(=O)N(Cc1ccco1)C2=O,inactive

row,SMILES,Potency
1,Fc1ccccc1Cc1ccc(Cl)nn1,inactive
2,Cc1cnc(NC(=O)CSc2nnc(-c3ccccc3)n2Cc2ccccc2)s1,inactive
3,CCOc1nc(NCCN2CCOCC2)nc(Nc2ccc(C)cc2)n1,inactive
4,Cc1cc(C)c2c(c1)cc(C)c1nnc(SCC(=O)Nc3cc(C)on3)n12,8.2 µM (active)
5,CCOc1ccc(Nc2oc(/C=C/c3ccc(F)cc3)nc2C#N)cc1,inactive
6,Cc1ccc2c(c1)C(O)(CC(=O)c1cccc(-n3cccc3)c1)C(=O)N2 (centres undefined),inactive
7,Cc1cc2cc(CNC(=O)c3ccc(S(=O)(=O)N4CCOCC4)cc3)ccc2[nH]1,inactive
8,Cc1ccc(NC(=O)CN2CCc3ccccc3C2)cc1C,inactive
9,COc1ccc(C2=CC(c3cccc(OC)c3)n3nnnc3N2)cc1 (centres undefined),inactive
10,OCC1(CO)CC2(C1)CC(CO)(CO)C2,inactive
11,O=C(CCNS(=O)(=O)c1ccccc1C(F)(F)F)NCc1ccc2c(c1)OCO2,inactive
12,Cc1c(CCNC(=O)c2ccc(C(F)(F)F)cc2)sc2nc(-c3ccc(F)cc3)nn12,inactive
13,O=C(COC(=O)CNC(=O)C1CCCCC1)Nc1cccc(F)c1,inactive
14,CCc1ccc(NC(=O)N2CCc3ccccc3C2)cc1,inactive
15,CCCCCCc1cc2cc(-c3nnc(-c4ccccc4)o3)c(=O)oc2cc1O,14.6 µM (active)
16,O=C(CN(c1cc(C(F)(F)F)ccc1Cl)S(=O)(=O)c1ccccc1)NCc1cccnc1,20.6 µM (active)
17,CCOC(=O)c1cc(C#N)c(N2CCCCC2)nc1-c1ccccc1,inactive
18,COc1ccccc1CNC(=O)C1Cc2ccccc2C(=O)O1 (centres undefined),inactive
19,COC(=O)CN1C(C)=Nc2ccc(Br)cc2C1c1ccccc1 (centres undefined),inactive
20,c1ccc2c(c1)OC1OC2Oc2ccccc21,inactive
21,CCN(CC)c1ccc2cc(C(N)=O)/c(=N\NC(=O)c3ccncc3)oc2c1,16.4 µM (active)
22,O=C(CCc1ccccc1)NCc1cccnc1,inactive
23,O=C(O)c1ccc(Cn2c(=S)[nH]c3cc(Cl)ccc3c2=O)cc1,inactive
24,Nn1cnnc1N/N=C/c1cc([N+](=O)[O-])c(Cl)cc1Cl,inactive
25,Brc1c(CSc2nncc3ccccc23)nc2ccccn12,inactive
26,Cc1c(Cl)cccc1NC(=O)C(=O)NCCc1csc2nc(-c3ccccc3F)nn12,18.4 µM (active)

row,SMILES,Potency
1,COc1ccc(CNC(=O)CCC(=O)Nc2nnc(C(C)C)s2)cc1,inactive
2,CCN(CC)CCCNC(=O)CCn1nc(-c2ccc(Cl)cc2)ccc1=O,inactive
3,O=c1[nH]c2c(c(=O)n1-c1ccccc1)CCO2,inactive
4,O=C(NCc1ccc2c(c1)CCN2C(=O)c1ccccc1)Nc1cc(F)ccc1F,16.4 µM (active)
5,COc1ccccc1NC(=O)CCC(=O)OC(C)C(=O)c1ccccc1 (centres undefined),inactive
6,COc1ccc(CNC(=O)c2nnn(CC(=O)Nc3cc(C)cc(C)c3)c2N)cc1,inactive
7,COc1ccc(CCNC(=O)Nc2ccc3c(c2)c(=O)n(C)n3C)cc1OC,inactive
8,Cc1nc2cnc(Nc3ccccc3)nc2n(C[C@H]2CCCO2)c1=O,inactive
9,CCN(Cc1ccccc1)S(=O)(=O)c1cc(C(=O)O)ccc1OC,inactive
10,CCc1nn(CC(=O)N2CCN(c3cccc(C(F)(F)F)c3)CC2)c(=O)c2cc3occc3n12,inactive
11,CCOc1ccc(S(=O)(=O)NCCC(=O)NCC2CCCO2)cc1 (centres undefined),inactive
12,CCOC(=O)C1CCN(Cc2nnc(-c3cccc(Br)c3)o2)CC1,inactive
13,O=C1CC(c2ccccc2)C(c2ccccc2)=NN1 (centres undefined),inactive
14,Cc1ccc(C)c(Oc2c(C(F)(F)F)oc3c(CN4CCN(C)CC4)c(O)ccc3c2=O)c1,23.1 µM (active)
15,CCOC(=O)c1cnc(COc2ccccc2Cl)[nH]c1=O,inactive
16,O=C(CSC(=S)N1CCOCC1)c1cc(Br)cc(Br)c1O,inactive
17,Cc1c(NC(=O)c2cccnc2)c(=O)n(-c2ccccc2)n1C,inactive
18,COc1ccc(OC)c(-n2cc3c(=O)n(C)c(=O)n(C)c3c2)c1,16.4 µM (active)
19,COCCNC(=O)C1CCCN(Cc2ccccc2Cl)CC1 (centres undefined),inactive
20,CCCn1nnnc1NCc1ccc(OC)cc1,inactive
21,CCc1nc(-c2cc(S(=O)(=O)N3CCN(c4ccc(OC)cc4)CC3)ccc2OC)no1,inactive
22,CC(OC(=O)/C=C/c1ccccc1)C(=O)NC1CCCCC1C (centres undefined),inactive
23,Cc1ccc(C)c(S(=O)(=O)N2CCN(C(=O)Nc3ccccc3)CC2)c1,inactive
24,COc1cccc(C(O)Cc2nc3ccccc3n2C)c1OC (centres undefined),inactive
25,CCc1ccc(S(=O)(=O)NCC(O)COc2ccc(OC)cc2)cc1 (centres undefined),inactive
26,O=C(CSc1nnc(Nc2ccccc2F)s1)NC1CCCC1,inactive
